{
  "source": "PubChem BioAssay (Tox21)",
  "note": "Where “and” joins values, the source holds several entries; their conditions need not be identical. Identical values can stand only once. Calls of active or inactive are those of the source. Where a call stands in place of a potency, no number is given. Calls follow the shape of the full dose curve. Potency is read from the fitted curve at half-maximal effect.",
  "data": [
    {"target": "Thyrotropin-releasing hormone receptor (Homo sapiens) (UniProt P34981)", "sequence (P34981 whole entry, looked up)": "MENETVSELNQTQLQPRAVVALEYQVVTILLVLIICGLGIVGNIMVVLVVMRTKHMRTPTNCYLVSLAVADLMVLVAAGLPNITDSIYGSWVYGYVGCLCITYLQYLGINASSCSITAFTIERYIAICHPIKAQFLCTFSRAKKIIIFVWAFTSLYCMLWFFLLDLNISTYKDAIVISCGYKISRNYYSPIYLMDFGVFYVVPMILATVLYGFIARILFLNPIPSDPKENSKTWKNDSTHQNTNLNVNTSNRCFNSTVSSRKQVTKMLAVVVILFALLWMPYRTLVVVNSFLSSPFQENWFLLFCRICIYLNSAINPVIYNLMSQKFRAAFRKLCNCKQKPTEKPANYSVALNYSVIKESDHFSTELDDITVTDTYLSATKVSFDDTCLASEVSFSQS", "experiment": "qHTS assay to identify small molecule agonists of the thyrotropin-releasing hormone receptor (TRHR) signaling pathway (AID 1346891)", "details": "TRHR-HEK293 calcium fluorescence, agonist mode; series mostly up to 57.6 µM", "in_short": "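Cells: TRHR-Hek293, seeded and incubated 18 h. Dye loading: 2 h at 37 °C. Compound added from DMSO stock by pin tool. Read-out: kinetic calcium fluorescence over 3 min.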", "values": [
      {"smiles": "CCCCCCOc1cc(C)c(O)c(C)c1C", "Potency": "inactive"},
      {"smiles": "CN1CCN(C2Cc3ccccc3Sc3ccc(Cl)cc32)CC1", "note": "(centres undefined)", "Potency": "inactive"},
      {"smiles": "N#CSCSc1nc2ccccc2s1", "Potency": "inactive"},
      {"smiles": "CCC1(c2cnc[nH]2)Cc2ccccc2C1", "Potency": "inactive"},
      {"smiles": "CCCCCCCC/C=C\\CCCCCCCC(=O)N(C)CC(=O)O", "Potency": "inactive"},
      {"smiles": "Nc1ccc2cc3ccc(N)cc3nc2c1", "Potency": "15.5 µM (active) and 13.5 µM (active)"},
      {"smiles": "O=C1c2c(O)ccc(O)c2C(=O)c2c(NCCNCCO)ccc(NCCNCCO)c21", "Potency": "inactive"},
      {"smiles": "C[n+]1c2cc(N)ccc2cc2ccc(N)cc21", "note": "(tested in a mixture with another compound)", "Potency": "7.56 µM (active)"},
      {"smiles": "C[C@@]12C(=O)OC(=O)[C@]1(C)C1CCC2O1", "Potency": "inactive"},
      {"smiles": "CCCCCCOc1ccc(O)cc1", "Potency": "inactive"},
      {"smiles": "CC(C)c1cccc(C(C)C)c1N1C(=O)c2ccc(O)cc2C1=O", "Potency": "inactive"},
      {"smiles": "Clc1ccccc1CN1CCc2sccc2C1", "Potency": "inactive"},
      {"smiles": "CCO[Si](CCCSSSSCCC[Si](OCC)(OCC)OCC)(OCC)OCC", "Potency": "inactive"},
      {"smiles": "CCN(CC)CCNc1ccc(CO)c2sc3ccccc3c(=O)c12", "Potency": "inactive"},
      {"smiles": "CC(=O)Nc1ccc(O)cc1", "Potency": "inactive"},
      {"smiles": "Cc1cccc(C)c1NC(=O)CN1CCN(CCCC(c2ccc(F)cc2)c2ccc(F)cc2)CC1", "Potency": "inactive"},
      {"smiles": "CC(O)C#CC(C)O", "note": "(centres undefined)", "Potency": "inactive"},
      {"smiles": "C[C@]12CC[C@H]3C(=CCc4cc(O)ccc43)[C@@H]1CCC2=O", "Potency": "inactive"},
      {"smiles": "O=Nc1ccc(NO)cc1", "Potency": "inactive"}
    ]}
  ]
}
